From PubChem BioAssay
APOBEC3G inh: blocks human APOBEC3G single-stranded DNA deamination; inhibition, % at 20 µM; AID 493012; hit rate 0.28% among 330,000; recombinant A3G, ssDNA deamination FAM/TAMRA fluorescence;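 active = inhibition of at least 40% at 20 µM, with no more than 30% in the related APOBEC3A deaminase screen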;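 note: plate controls were DMSO wells with A3G for no effect and wells lacking A3G enzyme for full effect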
NPR2 activator: GC-B (human) receptor activation | hit rate 0.11% among 370,000 | AID 1920062 | HEK293-GC-B cells, CNP EC30, cGMP TR-FRET; 0% at EC30 CNP, 100% saturating CNP | P20594 | activation, % at 10 µM;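 active = activation at 10 µM reaching about 35% in either raw or pattern-adjusted values, limit read from the data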
A3A deaminase: human APOBEC3A DNA deaminase inhibition | recombinant A3A, FAM/TAMRA ssDNA deamination fluorescence | hit rate 0.41% among 330,000 | inhibition, % at 20 µM;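 active = at least 40% inhibition at 20 µM here, with at most 30% in a related deaminase screen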;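 note: plate controls were A3A with DMSO for no effect and wells lacking A3A enzyme for full effect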
GC-A act: GC-A (human) enzyme activation | hit rate 0.14% among 370,000 | HEK293 GC-A cells, cGMP TR-FRET, EC30 ANP; 0% at EC30 ANP, 100% saturating ANP | activation, % at 10 µM | P16066; in the data active = activation above about 40%
FAS TE block: blocks the thioesterase domain of human fatty acid synthase. recombinant FAS-TE, OMFH fluorogenic substrate, fluorescence endpoint. inhibition, % at 15 µM. P49327. AID 602261. hit rate 0.67% among 360,000;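 active = compounds whose normalised, plate-corrected inhibition of enzyme fluorescence in the single-dose primary screen is 50% or more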;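 note: 0% = DMSO with enzyme and 100% = substrate without enzyme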
FAS-TE conf: confirmation of human fatty acid synthase thioesterase inhibitors. shares compounds with FAS TE block. recombinant FAS-TE, OMFH fluorogenic substrate, fluorescence. inhibition, % at 15 µM. hit rate 45% among 2,300. AID 624325;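 active = compounds inhibiting the enzyme by at least 50% at 15 µM in any one of the replicates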;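 note: 0% = enzyme with DMSO only and 100% = wells lacking enzyme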
An asterisk follows results filed as active; / = not tested or not shown. An excerpt weighted towards active compounds, which were near 1.4% of everything screened.

SMILES	APOBEC3G inh	NPR2 activator	A3A deaminase	GC-A act	FAS TE block	FAS-TE conf
CN1c2ccccc2C(C)(C)C12CC(c1ccc(S(=O)(=O)N3CCCCC3)cc1)=NO2 (stereo not drawn)	-4	0	-1	2	75*	23
CCOc1cc(N2CCOCC2)c(OCC)cc1NC(=O)c1cc(S(=O)(=O)N2CCOCC2)ccc1Cl	-6	7	2	5	-1	/
Cc1ccc(NC(=O)c2cc([N+](=O)[O-])ccc2N2CCCC2)cc1	-9	-1	-5	0	66*	42*
Cc1c(NC(=O)NC(=O)c2ccc(F)cc2)c(=O)n(-c2ccccc2)n1C	-2	-1	-4	-3	-6	/
COc1ccc(C(=O)N/C(=C\c2ccc([N+](=O)[O-])cc2)C(=O)NC(CCSC)C(=O)O)cc1 (stereo not drawn)	-1	3	0	1	57*	53*
O=C(NCCc1ccc(F)cc1)c1cc2ccccn2n1	/	2	/	0	/	/
CC(C)(C)OC(=O)NCCc1nnc(S(=O)(=O)Cc2ccc(Cl)cc2Cl)o1	-3	15	-1	4	64*	67*
COc1ccc([N+](=O)[O-])cc1NC(=O)COC(=O)c1ccccc1C(=O)c1ccccc1	-8	1	5	-1	28	/
O=C(CSc1ccc([N+](=O)[O-])cn1)Nc1cc(C(F)(F)F)ccc1N1CCOCC1	-5	0	-2	-7	56*	15
Cc1cc(C(C)(C)C)cc(C)c1Cn1c2[n+](c3ccc(C(F)(F)F)cc31)CCCCC2	31	3	59	4	0	/
CCOC(=O)N1CCc2c(sc(NC(=O)CN3CCOCC3)c2C#N)C1	10	5	3	-3	-7	/
CC(C)(C)N(Cc1cn(CC2CCCCC2)nn1)S(=O)(=O)c1ccccc1Br	/	6	/	-1	/	/
Cc1nn(-c2ccccc2)c(N2CCCC2)c1/C=N/NC(=O)c1cc(-c2cccs2)nc2ccccc12	-9	-4	-2	-7	80*	13
O=C(CCS(=O)(=O)c1ccccc1)Nc1ccc(F)cc1Cl	/	-4	/	2	/	/
N#Cc1sc(C(N)=O)c(-c2ccccc2)c1-c1ccccc1	-6	-1	-1	0	-1	/
COC(=O)[C@]12C[C@H](CC(=O)N3CCN(C(=O)C4CC4)CC3)C(=O)N(Cc3cccc4ccccc34)C1=C[C@H](C(C)(C)C)O[C@@H]2C	/	-15	/	-7	/	/
O=[N+]([O-])c1ccc(Sc2n[nH]c(-c3ccc(Cl)cc3Cl)n2)nc1	-2	-4	-2	0	63*	60*
Cc1ccc(NC(=O)CN(C)C(=O)c2ccc(Cl)c([N+](=O)[O-])c2)cc1	-5	0	0	2	60*	68*
O=C(COC(=O)CCCN1C(=O)c2cccc3cccc(c23)C1=O)Nc1cccc(Br)c1	0	1	-1	-1	19	/
O=C(Nc1ccc(F)cc1)c1nc(S(=O)(=O)Cc2ccccc2)ncc1Cl	-5	14	-4	42*	57*	58*
CC(=O)Nc1sc2c(c1-c1nc3ccccc3s1)CCN(C(C)C)CC2	/	-1	/	8	/	/
COC(=O)C1=C(C)N(C)C(=NCc2cccc(C(F)(F)F)c2)NC1c1ccc(C(F)(F)F)cc1 (stereo not drawn)	/	-13	/	-16	/	/
COC(=O)[C@]12C[C@H](CC(=O)N3CCOCC3)C(=O)N(Cc3cccc4ccccc34)C1=C[C@H](C1CCCC1)O[C@@H]2C	/	-19	/	-20	/	/
O=C(c1cccc(I)c1)N1CCC(Oc2cccnc2)CC1	/	-4	/	-1	/	/
Cn1cc(C(=O)NCC2COc3ccccc3O2)c(=O)c2cc(S(=O)(=O)N3CCCCC3)ccc21 (stereo not drawn)	-11	-7	-4	4	53*	10
SMILES	APOBEC3G inh	NPR2 activator	A3A deaminase	GC-A act	FAS TE block	FAS-TE conf
CCCc1cc(C(=O)Nc2cccc([N+](=O)[O-])c2)cs1	-3	-4	-1	-3	52*	41*
CCOC(=O)c1c(NC(=O)c2ccc(-n3cnnn3)cc2)sc2c1CCCC2	/	/	/	/	7	/
CCCCCCCCN1C(=O)[C@@H](CC(=O)NCc2cccc(C(F)(F)F)c2)C[C@@]2(C(=O)OC)C1=C[C@H](COCc1ccccc1)O[C@@H]2C	/	2	/	-1	/	/
Cc1cc(-c2ccccc2)nc(N/N=C/c2ccc([N+](=O)[O-])cc2)n1	-6	0	-4	10	67*	46*
CC(C)N1Cc2nnn(Cc3ccccc3)c2-c2cc(N3CCCC3)ccc2S1(=O)=O	/	-14	/	-10	/	/
O=[N+]([O-])c1ccc(SNc2ccccc2)c([N+](=O)[O-])c1	/	-2	/	-3	57*	45*
O=C(NC1CCCCC1)C1CC(=O)N(c2cccc([N+](=O)[O-])c2)C1 (stereo not drawn)	0	2	-3	1	80*	84*
CN1c2ccccc2C(C)(C)C12CC(c1cccc(S(=O)(=O)N3CCCC3)c1)=NO2 (stereo not drawn)	5	7	1	-4	74*	15
Cc1ccc(NC(=S)N=Nc2c(O)n(C)c3ccc(S(=O)(=O)N4CCOCC4)cc23)cc1C	-5	2	-6	-3	73*	9
C[C@@H]1CN(c2ccc(N3CCN(C(=O)OC(C)(C)C)C[C@@H]3C)cc2C#N)CCN1Cc1ccccc1	/	5	/	0	/	/
CC(C)(C)c1ccc(C(=O)N2CCC2(C)C(=O)Nc2cccc(C#N)c2)cc1 (stereo not drawn)	/	6	/	1	65*	66*
COc1ccc2ncc(S(=O)(=O)c3ccccc3)c(N3CCC4(CC3)OCCO4)c2c1	-10	-3	1	-2	43	/
CN1C(C(=O)NCc2cccc(Br)c2)CC2Cn3c(nc4cc(Cl)c(Cl)cc43)C21 (stereo not drawn)	-8	8	1	-4	57*	44*
CCCCCCCCN1C(=O)[C@@H](CC(=O)N2CCN(C(=O)c3ccco3)CC2)C[C@@]2(C(=O)OC)C1=C[C@H](C(C)C)O[C@@H]2C1CC1	/	-5	/	0	/	/
CS(=O)(=O)N[C@@H]1C[C@@H]2O[C@@H](CO)CC[C@@H]2O[C@@H]1CCc1ccc(-c2ccccc2F)cc1	/	-3	/	33	/	/
O=C(/C=C/c1cccc([N+](=O)[O-])c1)NCCSCc1c(Cl)cccc1Cl	-1	-3	0	0	65*	53*
O=C(CSc1ccc(Cl)cc1)N1CCN(c2ncc(C(F)(F)F)cc2Cl)CC1	-6	-2	-3	-5	53*	25
